# Only some compounds are listed: those with a hit (about 0.99% of all), similar ones and a draw of the others.
# DUSP1 inh: MKP-1 phosphatase inhibitors, primary screen, biochemical, in vitro. Dual specificity protein phosphatase 1 (Homo sapiens), P28562. recombinant MKP-1, OMFP hydrolysis fluorescence. inhibition, %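 (compounds tested at a single concentration somewhere between 10 and 100 µM)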. hit rate 0.15% among 65,000. AID 374, 2006;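 active means inhibition above about 50%, limit read from the data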;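 further: 0% = DMSO max control wells and 100% = wells with enzyme stopped by NaOH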
# SKBR3 24h inh: SK-BR-3 proliferation inhibitors, primary screen, cell-based, human, 24 h | hit rate 0.47% among 41,000 | SK-BR-3 viability, CellTiter-Glo ATP luminescence; hits give low values | viability, % at 10 µM;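 active means viability at or below the median of all test compounds minus 3 SD, in both replicates if run twice, cut at about 45% in these data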;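 further: 100% = median untreated cell wells and 0% = median positive control drug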
# Cdc25B inh: inhibitors of Cdc25B phosphatase catalytic domain, primary screen, biochemical, OMFP fluorescence; recombinant Cdc25B, OMFP fluorescence Ex485/Em525; M-phase inducer phosphatase 2 (Homo sapiens), P30305; AID 368, 2006; hit rate 0.1% among 65,000; inhibition, %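 (compounds tested at 10 µM final in the well)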; in the data active means inhibition above about 50%
# ROCK2 blocker: inhibitors of human ROCK2 kinase, primary screen, biochemical, high-throughput, luminescence; purified ROCK2, Kinase-Glo ATP depletion luminescence; Rho-associated protein kinase 2 (Homo sapiens), O75116; inhibition, % at 6 µM; hit rate 0.35% among 60,000;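 active means inhibition above the screen-wide mean inhibition plus 3 SD, cut at about 18% in these data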;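 further: plate controls were DMSO wells for no effect and Y-27632 control wells after no-enzyme background subtraction for full effect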
# Hsp90 block: tumor Hsp90 inhibitors, primary screen, cell lysate, fluorescence polarization, NCI-N417 lysate; Cy3B-geldanamycin FP displacement; inhibition, % at 30 µM; Heat shock protein HSP 90-alpha (Homo sapiens), P07900; hit rate 0.35% among 64,000; AID 429, 2006;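 active means inhibition above 50%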;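 further: 0% = tracer plus lysate wells and 100% = tracer alone without lysate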
# PKA inh: inhibitors of human PKA kinase activity, primary screen, biochemical, ATP-depletion luminescence, Kemptide substrate | PKA Kemptide phosphorylation, Kinase-Glo ATP luminescence | inhibition, % at 6 µM | hit rate 0.1% among 65,000;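 active means inhibition above the screen-wide mean inhibition plus 3 SD, cut at about 21% in these data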
# Redox H2O2: redox cycling hydrogen peroxide production, dose response, artefact control, biochemical, probe assessment | shares compounds with DUSP1 inh | Redox cycling H2O2 generation, DTT, phenol red/HRP | EC50, µM | 60 tested, under 10 active | AID 672, 2007; call rule not given here
# Starred values were filed as active, the others as inactive; . = no result shown.
SMILES,DUSP1 inh,SKBR3 24h inh,Cdc25B inh,ROCK2 blocker,Hsp90 block,PKA inh,Redox H2O2
Cc1cccc(N2CCN(C(=O)Cc3c(C(=O)O)[nH]c4ccc(Cl)cc34)CC2)c1C,53*,89,2,4,-4,4,>50
O=C(Nc1ccccc1)c1ccc2nc(-c3ccco3)c(-c3ccco3)nc2c1,59*,63,45,-6,-20,-3,>50
CC(=O)c1ccc(C(C)(C)c2ccc(C(C)=O)s2)s1,5,74,-7,-5,-1,-1,.
O=C1CC(N2CCN(Cc3ccccc3)CC2)C(=O)N1c1ccccc1 (stereo not given),10,.,-3,3,-3,7,.
O=C(Cn1cnc2c(nnn2Cc2ccc(F)cc2)c1=O)NCC1CCCO1 (stereo not given),13,.,-13,0,0,8,.
[O-]/[N+](=C/c1ccc(F)cc1)c1ccccc1,82*,149,48,8,6,8,>50

# From PubChem
